Among the data in PubChem BioAssay AID1211 (NMMLSC, 2008) are inhibition of ligand binding values, retold here.

Activity calls are given as the source filed them. How the calls were made is not given here.

In this test the target is Estrogen receptor (Homo sapiens) (UniProt P03372). Nature of the test: displacement of fluorescent estrogen from ERalpha – cell-based, Cos7 ERalpha-GFP, flow cytometry, primary screen (AID 1211).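 Further: 0% = DMSO vehicle wells and 100% = no E2-Alexa633 signal left.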 The following applies: fluorescent ligand competition, stronger effect = higher value. In general terms: Flow cytometry measures light scatter and fluorescence of single cells or particles in a stream.
Chain of Estrogen receptor (Homo sapiens) (P03372 whole entry, looked up): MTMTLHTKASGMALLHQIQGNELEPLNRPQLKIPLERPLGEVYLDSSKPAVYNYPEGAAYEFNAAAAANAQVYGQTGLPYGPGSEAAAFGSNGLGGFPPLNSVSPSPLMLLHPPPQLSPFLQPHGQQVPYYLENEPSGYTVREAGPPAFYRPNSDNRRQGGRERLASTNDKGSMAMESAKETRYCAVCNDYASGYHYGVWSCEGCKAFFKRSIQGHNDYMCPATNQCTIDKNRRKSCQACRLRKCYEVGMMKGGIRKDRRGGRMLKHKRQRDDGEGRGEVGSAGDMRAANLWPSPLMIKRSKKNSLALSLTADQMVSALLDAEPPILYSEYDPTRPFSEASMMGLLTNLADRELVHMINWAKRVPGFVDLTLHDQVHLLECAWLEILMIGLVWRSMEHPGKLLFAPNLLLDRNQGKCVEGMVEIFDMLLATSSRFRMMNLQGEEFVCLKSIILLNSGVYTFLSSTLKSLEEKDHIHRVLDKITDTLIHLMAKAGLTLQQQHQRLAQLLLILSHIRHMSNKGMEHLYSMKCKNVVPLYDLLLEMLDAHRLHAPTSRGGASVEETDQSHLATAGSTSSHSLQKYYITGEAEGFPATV

Regarding `Cc1ccnc(NS(=O)(=O)c2ccc(NC(=O)c3cc(-c4ccc(Br)cc4)nc4ccccc34)cc2)n1`, the inhibition of ligand binding is, setting by setting: (at 10 µM) 49% (inactive); (binding inhibition, at 0.1 µM) 47%.
`O=C1c2ccccc2C(=O)N1CCCc1nc2ccccc2c(=O)n1CCCn1ccnc1`: the inhibition of ligand binding is 36% (inactive) (at 10 µM) and 23% (binding inhibition, at 0.1 µM).
Turning to `COc1ccc(C2CC(c3cccs3)=NN2c2ccc(C=O)cc2)cc1` (centres undefined), the inhibition of ligand binding (at 10 µM) is 58% (inactive) and the inhibition of ligand binding (binding inhibition, at 0.1 µM) was found to be 38%.
Turning to `Cc1ccc(-c2nn(-c3ccccc3)cc2CSC(=N)N)cc1`, the inhibition of ligand binding by setting is: (at 10 µM) 26% (inactive); (binding inhibition, at 0.1 µM) 39%.
In the same order, the values of `COc1cc(C2CC(=O)c3c(ccc4ccccc34)N2)ccc1O` (centres undefined) are 0% (inactive) and 12%.
In the same order, the values of `CN(C(=S)Nc1cccnc1)c1ccc(O)cc1` are 39% (inactive) and 41%.
In the same order, the values of `Cc1ccc(-n2c(=O)c(C#N)cc3c(=O)n4cccc(C)c4nc32)cc1` are 53% (inactive) and 32%.
For the molecule `Cc1ccc(S(=O)(=O)Cc2ccc(C(=O)N3CCN(Cc4ccccc4)CC3)o2)cc1`, the inhibition of ligand binding was 25% (inactive) (at 10 µM) and 9% (binding inhibition, at 0.1 µM).
`CCn1c2ccccc2c2cc(NC(=O)CSc3nnc(-c4ccc(OC)cc4)n3N)ccc21`: the inhibition of ligand binding (at 10 µM) was 53% (inactive) and the inhibition of ligand binding (binding inhibition, at 0.1 µM) was 17%.
Regarding `Cc1[nH]c2ccc(-c3nnc(SCC(=O)c4ccccc4F)o3)cc2c1C`, the inhibition of ligand binding by setting is: (at 10 µM) 43% (inactive); (binding inhibition, at 0.1 µM) 4%.
For `Cc1noc(C)c1S(=O)(=O)N(CC(=O)O)c1ccc2c(c1)OCO2` the same measures were 0% (inactive) and 3%.
Regarding `CC(C)(C)NC(=O)c1ccc2c(c1)C1C3CCC(C3)C1C(c1ccccc1)N2` (centres undefined), the inhibition of ligand binding was 70% (active) (at 10 µM) and 9% (binding inhibition, at 0.1 µM).
On to `O=C(Cc1cccs1)Nc1nnc(Cc2ccccc2)s1`, for which the inhibition of ligand binding was 33% (inactive) (at 10 µM) and 31% (binding inhibition, at 0.1 µM).
Regarding `O=c1[nH]cnc2c1sc1nc3c(c(-c4ccc(Cl)cc4)c12)CCC3`, the inhibition of ligand binding is, setting by setting: (at 10 µM) 41% (inactive); (binding inhibition, at 0.1 µM) 9%.
Turning to `Cn1c(-c2ccc3nc(N)sc3c2)nc2cc(N)ccc21`, the inhibition of ligand binding runs as follows: (at 10 µM) 36% (inactive); (binding inhibition, at 0.1 µM) 37%.
For `COc1ccc2c(c1)C1C=CCC1C(c1cc3c(cc1Br)OCO3)N2` (centres undefined) the same measures were 0% (inactive) and 10%.
In the case of `COc1ccc(C2CC(c3c(-c4ccccc4)c4cc(Cl)ccc4[nH]c3=O)=NN2S(C)(=O)=O)cc1OC` (centres undefined), the inhibition of ligand binding by setting is: (at 10 µM) 29% (inactive); (binding inhibition, at 0.1 µM) 37%.
In the same order, the values of `O=C(O)c1ccc(Cl)c2c1C1C=CCC1C(c1ccccn1)N2` (centres undefined) are 43% (inactive) and 10%.
For the molecule `Cc1ccc(-c2csc(NC(=O)c3ccno3)n2)cc1`, the inhibition of ligand binding (at 10 µM) was 60% (inactive) and the inhibition of ligand binding (binding inhibition, at 0.1 µM) amounted to 29%.
Take `COc1cc2c(cc1O)C(Cc1ccc(O)cc1)NCC2` (centres undefined): the inhibition of ligand binding by setting is: (at 10 µM) 34% (inactive); (binding inhibition, at 0.1 µM) 8%.
In the same order, the values of `CCn1nnc(NC(=O)CSc2ccc(Cl)cc2)n1` are 7% (inactive) and 10%.
For `O=C1C2C3C=CC(C3)C2C(=O)N1c1cccc2cccnc12` (centres undefined) the same measures were 4% (inactive) and 57%.
`CC1CC(C(F)(F)C(F)(F)F)n2nc(C(=O)O)cc2N1` (centres undefined): the inhibition of ligand binding runs as follows: (at 10 µM) 9% (inactive); (binding inhibition, at 0.1 µM) 9%.
Regarding `Cc1ccc(NC(=O)CN2C(=O)S/C(=C/c3ccc(-c4cc(C(=O)O)ccc4C)o3)C2=O)cc1C`, the inhibition of ligand binding (at 10 µM) is 50% (inactive) and the inhibition of ligand binding (binding inhibition, at 0.1 µM) turned out to be 39%.
In the same order, the values of `COc1ccc(/C=N/NC(=O)c2nc(-c3ccccc3)n(-c3ccccc3)n2)c(O)c1` are 41% (inactive) and 52%.
In the same order, the values of `COC(=O)c1cnn2c(C(F)(F)F)cc(-c3ccco3)nc12` are 0% (inactive) and 32%.
Turning to `COc1ccc(C2Nc3ccccc3C(=O)N2c2ccc(C)cc2)cc1Cn1cc([N+](=O)[O-])cn1` (centres undefined), the inhibition of ligand binding (at 10 µM) was 26% (inactive) and the inhibition of ligand binding (binding inhibition, at 0.1 µM) is 7%.
In the same order, the values of `COc1ccc2c(c1)c1nc3ccccc3nc1n2CCCN1C(=O)c2ccccc2C1=O` are 46% (inactive) and 33%.
On to `O=c1c2c([nH]c3ccccc13)C(=C1CCCC1)CC2`, for which the inhibition of ligand binding is, setting by setting: (at 10 µM) 0% (inactive); (binding inhibition, at 0.1 µM) 36%.
Regarding `O=C1c2ccccc2C(=O)N1/N=C/c1ccc(O)c(O)c1`, the inhibition of ligand binding by setting is: (at 10 µM) 32% (inactive); (binding inhibition, at 0.1 µM) 23%.
Consider `Cc1cc(C2(c3ccc(O)c(C)c3)OC(=O)c3ccccc32)ccc1O`, for which the inhibition of ligand binding runs as follows: (at 10 µM) 49% (inactive); (binding inhibition, at 0.1 µM) 11%.
In the same order, the values of `CCOc1cccc2cc(-c3nnc(NCc4ccco4)s3)c(=O)oc12` are 47% (inactive) and 61%.
In the same order, the values of `CN1CCc2cccc3c2[C@@H]1Cc1ccc(O)c(O)c1-3` are 42% (inactive) and 6%.
In the case of `COc1ccc(-c2ccc(-c3noc(-c4cccs4)n3)c(OC)n2)cc1`, the inhibition of ligand binding is 24% (inactive) (at 10 µM) and 54% (binding inhibition, at 0.1 µM).
In the case of `C/C(N)=C(/C#N)C(=O)CSc1nnc(COc2ccccc2Cl)o1`, the inhibition of ligand binding runs as follows: (at 10 µM) 20% (inactive); (binding inhibition, at 0.1 µM) 8%.
In the same order, the values of `O=S(=O)(NCC(O)COCc1ccco1)c1cccs1` (centres undefined) are 7% (inactive) and 4%.
In the same order, the values of `Cc1cc(O)ccc1C1(c2ccc(O)cc2C)OC(=O)c2ccccc21` are 28% (inactive) and 64%.
Turning to `O=C(N/N=C/c1cccc(Oc2ccc([N+](=O)[O-])cc2[N+](=O)[O-])c1)c1cncc(Br)c1`, the inhibition of ligand binding is 21% (inactive) (at 10 µM) and 63% (binding inhibition, at 0.1 µM).
`CSC1=N/C(=C\c2ccc(Br)o2)C(=O)S1`: the inhibition of ligand binding was 12% (inactive) (at 10 µM) and 13% (binding inhibition, at 0.1 µM).
Turning to `CCCc1nnc2n1N=C(c1ccc(-c3cc(Cl)ccc3Cl)o1)CS2`, the inhibition of ligand binding by setting is: (at 10 µM) 47% (inactive); (binding inhibition, at 0.1 µM) 27%.
In the same order, the values of `O=C1C2CC=C(Cl)CC2C(=O)N1CCCCCCN1C(=O)C2CC=C(Cl)CC2C1=O` (centres undefined) are 36% (inactive) and 34%.
As to `CCOC(=O)N1CCN(c2ccc(O)cc2)CC1`, the inhibition of ligand binding (at 10 µM) is 57% (inactive) and the inhibition of ligand binding (binding inhibition, at 0.1 µM) was 56%.
